# Experimental data from PubChem BioAssay (NCATS).
# Values joined by “and” are separate entries in the source; they are usually repeats but may differ in a detail not shown here. Equal entries are not always repeated. Results filed as inconclusive are left out. The source holds several records for some structures; these can differ, active in one and inactive in another. Active and inactive are the calls of the source. Unless noted, calls follow the shape of the dose curve; as a rule, active = well fitted curve in the direction sought with a large enough effect; inconclusive = small, poorly fitted or top-dose-only effect, or another doubt; inactive = no such curve, though single readings can be large; an effect the other way counts as inactive or inconclusive.
# Key:
# [1] = Primary qHTS for inhibitors of nuclear receptor binding SET domain protein 2 (NSD2) in an isogenic RCH-ACV NSD2 p.E1099K mutant (9B) (AID 1645876); also: nearly all actives have a fitted effect of over 70% in size; also: potency is read from the fitted curve at half-maximal effect
# [2] = Primary qHTS for inhibitors of nuclear receptor binding SET domain protein 2 (NSD2) in an RCH-ACV wild type WT cells (2C) (AID 1645877); also: nearly all actives have a fitted effect of over 70% in size; also: potency is read from the fitted curve at half-maximal effect
# [3] = molecular target: Glutathione peroxidase 1 (Homo sapiens) (UniProt P07203); experiment: Primary qHTS Assay for Inhibitors of Recombinant Selenoprotein Glutathione Peroxidase 1 (GPX1) (AID 1845191); also: nearly all actives have a fitted effect of over 65% in size
# Method in brief: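 GR-coupled readout: NADPH consumption tracked by fluorescence, ex 340/em 450 nm, at t=0 and after 15 min at RT. Final mix 10 nM GPX1, 1 mM GSH, 0.5 mM CHP, 0.5 mM NADPH, 100 nM GR, 0.01% BSA, following 30 min enzyme–compound preincubation.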
# [4] = molecular target: Phospholipid hydroperoxide glutathione peroxidase GPX4 (Homo sapiens) (UniProt P36969); experiment: Primary qHTS Assay for Inhibitors of Recombinant Selenoprotein Glutathione Peroxidase 4 (GPX4) (AID 1845192); also: nearly all actives have a fitted effect of over 65% in size; also: potency is read from the fitted curve at half-maximal effect
# Method in brief: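 Steps: GPX4 plus compound, 30 min RT; add GR/GSH/NADPH master mix; start with cumene hydroperoxide; read 340/450 nm fluorescence at 0 and 15 min. Finals were 200 nM GPX4, 1 mM GSH, 0.5 mM CHP, 0.5 mM NADPH, 100 nM GR.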
# [5] = qHTS drug screen for cell cycle checkpoint inhibitors in PARPi-resistant BRCA-mutant ovarian cancer cell lines. (AID 1963452; calls by dose curve; also: potency is read from the fitted curve at half-maximal effect); details: PEO1/OlaR viability, CellTiter-Glo luminescence, 96 h; for Z-AUC: stronger effect = lower value
# Method in brief: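 PEO1, PEO4 and PEO1/OlaR ovarian cancer cells, 600 per well, exposed 96 h at 37C to a dilution series. Viability read by CellTiter-Glo luminescence, normalized to DMSO and empty wells; activity summarized as Z-AUC.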
# [6] = molecular target: Rap guanine nucleotide exchange factor 3 (Homo sapiens) (UniProt O95398); experiment: Confirmatory qHTS for antagonist of cAMP-regulated guanine nucleotide exchange factor 3 (EPAC1) (AID 1645880); also: nearly all actives have a fitted effect of over 55% in size; also: potency is read from the fitted curve at half-maximal effect
# Method in brief: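 Released BODIPY-GDP fluoresces less than Rap1-bound BODIPY-GDP; the signal is followed at 480/540 nm at 5-min intervals over 30 min, after 5 min at room temperature. Reactions contain 100 nM EPAC1, 250 nM RAP1B-BODIPY-GDP and 50 uM GDP; results are normalized to ATA and DMSO.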
# [7] = molecular target: Rap guanine nucleotide exchange factor 3 (Homo sapiens) (UniProt O95398); experiment: Confirmatory qHTS for agonist of cAMP-regulated guanine nucleotide exchange factor 3 (EPAC1) (AID 1645881);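 also: EPAC1 catalysed release of BODIPY-GDP from Rap1B seen as fluorescence loss; 100% = effect of cAMP agonist control; nearly all actives have a fitted effect of over 75% in size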
# [8] = molecular target: Rap guanine nucleotide exchange factor 4 (Homo sapiens) (UniProt Q8WZA2); experiment: Confirmatory qHTS for agonist of cAMP-regulated guanine nucleotide exchange factor 4 (EPAC2) (AID 1645884);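 also: nucleotide exchange releases bodipy-GDP from Rap1 and this lowers its fluorescence; % is scaled to controls: 0 for no effect and ±100 for the full control effect; nearly all actives have a fitted effect of over 65% in size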
# [9] = molecular target: Tyrosine-protein kinase Yes (Homo sapiens) (UniProt P07947); experiment: qHTS for small molecule inhibitors of Yes1 kinase: Primary Screen (AID 686947);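 also: plate controls were DMSO with enzyme for no effect and no-enzyme DMSO wells for full effect; nearly all actives have a fitted effect of over 60% in size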
# Method in brief: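 In this qHTS format, inhibition is expressed relative to DMSO controls with enzyme (maximum) and without enzyme (minimum). The 60 min room-temperature reaction uses 0.1 mM ATP, with ADP detected by luminescence.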
# [10] = qHTS for small molecule inhibitors of Yes1 kinase: Counter Assay (AID 686950);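 also: no kinase present so only ADP-Glo detection of a fixed ADP amount is tested; luminescence from ADP-Glo reporting ADP in a fixed ATP and ADP mixture; series mostly up to about 77 µM; 0% = DMSO wells with ATP plus ADP and -100% = ATP-only wells without ADP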
# Method in brief: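 No kinase present; 0.08 mM ATP + 0.02 mM ADP in 50 mM Tris pH 7.5, 10 mM MgCl2, 150 mM NaCl, 1 mM DTT; 20 min compound preincubation, 60 min RT, ADP-Glo luminescence, normalized to ATP/ADP (max) and ATP-only (min).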
# [11] = measured here: PEO1 parental Z-AUC
# Rap guanine nucleotide exchange factor 3 (Homo sapiens), sequence (O95398 whole entry, looked up): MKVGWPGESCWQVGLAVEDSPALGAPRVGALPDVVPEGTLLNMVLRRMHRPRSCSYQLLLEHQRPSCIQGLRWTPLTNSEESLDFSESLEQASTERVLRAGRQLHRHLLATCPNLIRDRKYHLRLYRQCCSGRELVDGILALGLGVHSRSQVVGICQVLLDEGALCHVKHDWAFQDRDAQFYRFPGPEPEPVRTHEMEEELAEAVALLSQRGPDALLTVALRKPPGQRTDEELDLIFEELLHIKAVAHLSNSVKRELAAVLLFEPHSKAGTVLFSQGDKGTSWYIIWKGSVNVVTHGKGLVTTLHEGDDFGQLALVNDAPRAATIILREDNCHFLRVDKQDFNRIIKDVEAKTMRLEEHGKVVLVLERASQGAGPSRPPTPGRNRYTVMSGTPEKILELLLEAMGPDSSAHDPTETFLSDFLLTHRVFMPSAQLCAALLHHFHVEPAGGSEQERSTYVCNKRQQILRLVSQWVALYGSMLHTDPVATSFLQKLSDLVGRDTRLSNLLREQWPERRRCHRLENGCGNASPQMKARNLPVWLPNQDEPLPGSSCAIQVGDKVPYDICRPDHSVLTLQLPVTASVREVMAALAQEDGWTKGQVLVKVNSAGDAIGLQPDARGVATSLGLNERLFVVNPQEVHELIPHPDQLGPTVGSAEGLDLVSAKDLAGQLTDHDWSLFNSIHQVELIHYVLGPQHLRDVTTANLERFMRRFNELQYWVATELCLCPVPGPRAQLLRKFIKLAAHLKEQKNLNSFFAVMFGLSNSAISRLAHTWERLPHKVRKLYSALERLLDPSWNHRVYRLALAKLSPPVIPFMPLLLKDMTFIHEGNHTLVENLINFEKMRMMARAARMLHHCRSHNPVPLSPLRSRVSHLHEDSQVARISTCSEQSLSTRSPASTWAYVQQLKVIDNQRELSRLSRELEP
# Glutathione peroxidase 1 (Homo sapiens), sequence (P07203 whole entry, looked up): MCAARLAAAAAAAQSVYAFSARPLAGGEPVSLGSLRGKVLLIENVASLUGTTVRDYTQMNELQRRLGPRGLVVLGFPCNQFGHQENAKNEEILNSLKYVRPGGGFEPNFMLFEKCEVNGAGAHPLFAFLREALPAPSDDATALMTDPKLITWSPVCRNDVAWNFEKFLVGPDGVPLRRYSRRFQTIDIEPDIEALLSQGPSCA
# Phospholipid hydroperoxide glutathione peroxidase GPX4 (Homo sapiens), sequence (P36969 whole entry, looked up): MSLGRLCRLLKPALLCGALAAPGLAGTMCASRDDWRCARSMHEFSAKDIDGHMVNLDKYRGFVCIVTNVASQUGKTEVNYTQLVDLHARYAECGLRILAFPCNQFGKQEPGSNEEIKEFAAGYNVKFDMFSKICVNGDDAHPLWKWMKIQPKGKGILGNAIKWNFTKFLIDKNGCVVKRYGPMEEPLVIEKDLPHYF
# Rap guanine nucleotide exchange factor 4 (Homo sapiens), sequence (Q8WZA2 whole entry, looked up): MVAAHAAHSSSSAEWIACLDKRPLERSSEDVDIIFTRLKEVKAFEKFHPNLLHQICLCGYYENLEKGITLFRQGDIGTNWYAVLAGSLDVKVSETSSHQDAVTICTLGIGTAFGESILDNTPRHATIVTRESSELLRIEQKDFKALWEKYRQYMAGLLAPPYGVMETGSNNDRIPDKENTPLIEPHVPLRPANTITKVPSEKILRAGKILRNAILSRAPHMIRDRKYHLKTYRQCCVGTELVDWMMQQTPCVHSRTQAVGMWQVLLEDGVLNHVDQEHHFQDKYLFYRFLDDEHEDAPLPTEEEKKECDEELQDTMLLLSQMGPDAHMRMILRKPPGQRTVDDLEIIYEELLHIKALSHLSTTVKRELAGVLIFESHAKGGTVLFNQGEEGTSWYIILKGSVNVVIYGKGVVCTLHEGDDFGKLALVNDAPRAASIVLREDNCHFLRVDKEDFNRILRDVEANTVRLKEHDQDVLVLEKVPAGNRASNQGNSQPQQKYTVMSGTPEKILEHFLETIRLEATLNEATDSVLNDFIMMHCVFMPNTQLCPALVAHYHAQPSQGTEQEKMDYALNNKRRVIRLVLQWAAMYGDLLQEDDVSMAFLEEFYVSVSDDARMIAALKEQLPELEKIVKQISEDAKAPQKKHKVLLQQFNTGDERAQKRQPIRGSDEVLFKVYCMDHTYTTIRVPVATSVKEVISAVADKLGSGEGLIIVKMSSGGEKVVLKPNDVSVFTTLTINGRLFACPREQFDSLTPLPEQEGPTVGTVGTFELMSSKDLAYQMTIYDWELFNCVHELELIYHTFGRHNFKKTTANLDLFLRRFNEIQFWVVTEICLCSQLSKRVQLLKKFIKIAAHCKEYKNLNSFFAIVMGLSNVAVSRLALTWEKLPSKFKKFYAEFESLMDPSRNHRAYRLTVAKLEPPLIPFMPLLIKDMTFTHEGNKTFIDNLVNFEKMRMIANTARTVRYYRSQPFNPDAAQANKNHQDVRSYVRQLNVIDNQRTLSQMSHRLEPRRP
# Tyrosine-protein kinase Yes (Homo sapiens), sequence (P07947 whole entry, looked up): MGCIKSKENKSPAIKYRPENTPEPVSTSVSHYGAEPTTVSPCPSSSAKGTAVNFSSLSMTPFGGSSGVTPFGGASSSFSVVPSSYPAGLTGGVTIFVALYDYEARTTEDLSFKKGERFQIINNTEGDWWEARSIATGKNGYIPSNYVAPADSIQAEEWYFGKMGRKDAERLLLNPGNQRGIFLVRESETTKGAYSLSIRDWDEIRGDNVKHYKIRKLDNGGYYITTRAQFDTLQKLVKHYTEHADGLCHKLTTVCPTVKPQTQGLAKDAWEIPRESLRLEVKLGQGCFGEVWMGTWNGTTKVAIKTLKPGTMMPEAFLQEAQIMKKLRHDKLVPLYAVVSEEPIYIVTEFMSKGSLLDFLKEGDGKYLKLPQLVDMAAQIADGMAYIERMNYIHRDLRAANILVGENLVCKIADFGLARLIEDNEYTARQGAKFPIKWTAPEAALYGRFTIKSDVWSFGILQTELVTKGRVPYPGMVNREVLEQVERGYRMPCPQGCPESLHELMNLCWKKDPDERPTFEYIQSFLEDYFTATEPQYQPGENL
smiles,measurement,setting,value
CC(C)(C)NC(=O)c1cncn1C1CCN(c2ccc(-c3nnc(C(F)(F)F)o3)cn2)CC1,Potency,[1],2.63 µM (active)
same,Potency,[2],2.35 µM (active)
same,Potency,[3],inactive
same,Potency,[4],inactive
same,Z-AUC,[5],-0.537 (inactive)
same,Z-AUC,[5]; [11],0.427
same,Z-AUC,[5]; measured here: PEO4 Z-AUC,0.071
Cc1ccc(-c2nn(C(C)(C)CNC(=O)c3ccncc3)c3ncnc(N)c23)cc1,Potency,[1],8.33 µM (active)
same,Potency,[2],7.42 µM (active)
same,Potency,[3],inactive
same,Potency,[4],inactive
same,Z-AUC,[5],-0.525 (inactive)
same,Z-AUC,[5]; [11],-1.23
same,Z-AUC,[5]; measured here: PEO4 Z-AUC,-1.14
CN[C@H]1CN(c2ccc3c(=O)c(C(=O)O)cn(-c4nccs4)c3n2)C[C@@H]1OC,Potency,[1],0.135 µM (active)
same,Potency,[2],0.0762 µM (active)
same,Potency,[3],inactive
same,Potency,[4],inactive
same,Potency,[5],1.59 µM (active)
same,Z-AUC,[5],-0.941 (inactive)
same,Z-AUC,[5]; [11],-1.7 and -1.57
same,Z-AUC,[5]; measured here: PEO4 Z-AUC,-1.25 and -1.14
Cc1ccc(Nc2cc(N[C@@H]3CCCC[C@@H]3N)nnc2C(N)=O)nc1C,Potency,[1],1.05 µM (active)
same,Potency,[2],0.934 µM (active)
same,Potency,[3],inactive
same,Potency,[4],inactive
same,Z-AUC,[5],-0.241 (inactive)
same,Z-AUC,[5]; [11],-0.11
same,Z-AUC,[5]; measured here: PEO4 Z-AUC,0.345
COc1ccc2c(c1)[C@]1(C[C@H]1c1ccc3c(/C=C/c4ccc(CN5C[C@@H](C)O[C@@H](C)C5)cc4)n[nH]c3c1)C(=O)N2,Potency,[1],1.32 µM (active)
same,Potency,[2],0.0295 µM (active)
same,Potency,[4],inactive
same,Z-AUC,[5],0.356 (inactive)
same,Z-AUC,[5]; [11],-0.0342
same,Z-AUC,[5]; measured here: PEO4 Z-AUC,-0.785
Cc1cc(OCCCc2c3n(c4c(-c5c(C)nn(C)c5C)c(Cl)ccc24)[C@H](C)CN(c2cn(C)c4ccc(C(=O)O)cc24)C3=O)cc(C)c1Cl,Potency,[1],4.68 µM (active)
same,Potency,[2],2.09 µM (active)
same,Potency,[4],3.21 µM (active)
N#Cc1ccc(Cn2cncc2CN2CCN(c3cccc(Cl)c3)C(=O)C2)cc1,Potency,[1],4.68 µM (active)
same,Potency,[2],2.63 µM (active)
same,Potency,[4],inactive
same,Z-AUC,[5],-0.462 (inactive)
same,Z-AUC,[5]; [11],-0.168
same,Z-AUC,[5]; measured here: PEO4 Z-AUC,-0.142
CCOC(=O)c1ccc(N(C(=O)c2ccccc2)c2ccccc2)cc1,Potency,[6],inactive
same,Potency,[7],inactive
COc1ccc(Cl)cc1NC(=O)CN(C)Cc1cccs1,Potency,[6],inactive
same,Potency,[7],inactive
Cc1ccc(CN2C(=O)CSC2c2ccc(F)cc2)cc1 (centres undefined),Potency,[6],inactive
same,Potency,[7],inactive
same,Potency,[8],inactive
O=C1CCN(Cc2ccccc2)CCN1[C@H](COc1ccccc1)Cc1ccccc1,Potency,[6],inactive
same,Potency,[7],inactive
CC(/C=C/[C@@H]1C[C@]1(C)c1ccc2c(c1)C(C)(C)CCC2(C)C)=C\C(=O)O,Potency,[1],inactive
same,Potency,[2],inactive
same,Z-AUC,[5],-0.0414 (inactive)
same,Z-AUC,[5]; [11],0.571
same,Z-AUC,[5]; measured here: PEO4 Z-AUC,0.122
COc1ccc(SC[C@H](Cc2ccccc2)N2CC[C@@H](C)CCC2=O)cc1,Potency,[6],inactive
CCN1/C(=C/C(C)=O)Sc2ccc(O)cc21,Potency,[2],14.6 µM (active)
CCC[C@H](NC(=O)[C@@H]1[C@H]2CCC[C@H]2CN1C(=O)[C@@H](NC(=O)[C@@H](NC(=O)c1cnccn1)C1CCCCC1)C(C)(C)C)C(=O)C(=O)NC1CC1,Potency,[2],5.9 µM (active)
same,Potency,[4],inactive
same,Z-AUC,[5],1.49 (inactive)
same,Z-AUC,[5]; [11],0.769
same,Z-AUC,[5]; measured here: PEO4 Z-AUC,0.725
CO[C@H]1C[C@@H]2CC[C@@H](C)[C@@](O)(O2)C(=O)C(=O)N2CCCC[C@H]2C(=O)O[C@H]([C@H](C)C[C@@H]2CC[C@@H](OCCO)[C@H](OC)C2)CC(=O)[C@H](C)/C=C(/C)[C@@H](O)[C@@H](OC)C(=O)[C@H](C)C[C@H](C)/C=C\C=CC=C1C,Potency,[1],0.118 µM (active)
same,Potency,[2],0.0742 µM (active)
same,Z-AUC,[5],0.703 (inactive)
same,Z-AUC,[5]; [11],0.778
same,Z-AUC,[5]; measured here: PEO4 Z-AUC,0.68
Nc1cc(N)cc(N)c1,Potency,[6],28 µM (active)
CC/C(=C(/c1ccc(/C=C/C(=O)O)cc1)c1ccc2[nH]ncc2c1)c1ccc(F)cc1Cl,Potency,[2],23.5 µM (active)
same,Potency,[3],inactive
same,Potency,[4],4.04 µM (active)
same,Z-AUC,[5],1.39 (inactive)
same,Z-AUC,[5]; [11],0.628
same,Z-AUC,[5]; measured here: PEO4 Z-AUC,-0.0261
CC(=O)C(C(c1ccccc1)c1c[nH]c2ccccc12)[N+](=O)[O-] (centres undefined),Potency,[6],inactive
same,Potency,[7],inactive
CC(C)(C)S(=O)(=O)c1ccc2nccc(Nc3n[nH]c4ccc(F)cc34)c2c1,Potency,[1],13.2 µM (active)
same,Potency,[3],inactive
same,Potency,[4],inactive
same,Z-AUC,[5],-0.44 (inactive)
same,Z-AUC,[5]; [11],-0.407
same,Z-AUC,[5]; measured here: PEO4 Z-AUC,-0.499
O=C(O)CNC(=O)c1ncc(-c2cccc(Cl)c2)cc1O,Potency,[2],inactive
same,Potency,[3],inactive
same,Z-AUC,[5],-0.0287 (inactive)
same,Z-AUC,[5]; [11],0.803
same,Z-AUC,[5]; measured here: PEO4 Z-AUC,0.828
O=C(O/N=C1\c2ccccc2-c2nc3ccccc3nc21)c1ccco1,Potency,[1],18.4 µM (active)
same,Potency,[3],inactive
CN1CCN(CCCNc2ncc(Cl)c(-c3cc4c(C(=O)NC5CC5)cccc4s3)n2)CC1,Potency,[2],23.5 µM (active)
same,Potency,[3],inactive
same,Z-AUC,[5],-0.322 (inactive)
same,Z-AUC,[5]; [11],-0.452
same,Z-AUC,[5]; measured here: PEO4 Z-AUC,-0.0901
COc1ccccc1-c1nc(SCC(=O)Nc2ccc(C)c(C)c2)n[nH]1,Potency,[1],inactive
same,Potency,[3],inactive
COc1cc(OC)c2c(-c3ccccc3)cc(=O)oc2c1,Potency,[6],inactive
same,Potency,[7],inactive
same,activation,[8],"5.59% [at 17.1 µM, percent relative to cAMP agonist control] (inactive)"
C[n+]1ccc(-c2c3nc(c(-c4cc[n+](C)cc4)c4ccc([nH]4)c(-c4cc[n+](C)cc4)c4nc(c(-c5cc[n+](C)cc5)c5ccc2[nH]5)C=C4)C=C3)cc1,Potency,[2],inactive
CC[C@H](NC(=O)[C@H](C)NC)C(=O)N1C[C@@H](O)C[C@H]1Cc1c(-c2[nH]c3cc(F)ccc3c2C[C@@H]2C[C@H](O)CN2C(=O)[C@H](CC)NC(=O)[C@H](C)NC)[nH]c2cc(F)ccc12,Potency,[1],5.25 µM (active)
same,Potency,[2],18.6 µM (active)
same,Z-AUC,[5],1.52 (inactive)
same,Z-AUC,[5]; [11],1.38
same,Z-AUC,[5]; measured here: PEO4 Z-AUC,0.68
COc1ccc(C(=O)c2ccc(OC)cc2OC)cc1,Potency,[6],inactive
same,Potency,[7],inactive
COc1ncc(Nc2ncc(C(C)N3CCN(S(C)(=O)=O)CC3)cc2-c2nc(C)nc(N)n2)cc1F (centres undefined),Potency,[2],inactive
same,Potency,[4],inactive
same,Z-AUC,[5],0.314 (inactive)
same,Z-AUC,[5]; [11],0.577
same,Z-AUC,[5]; measured here: PEO4 Z-AUC,0.144
CNC(=O)CCc1cc(-c2ccc(-c3ccc(C(F)(F)F)cc3)cc2)n(-c2ccc(N3CCNCC3)cc2)n1,Potency,[2],inactive
same,Potency,[4],inactive
same,Z-AUC,[5],1.07 (inactive)
same,Z-AUC,[5]; [11],-0.284
same,Z-AUC,[5]; measured here: PEO4 Z-AUC,0.197
Nc1nonc1-c1nc2cnccc2n1C1CC1,outcome,[9],inactive
same,outcome,[10],inactive
same,Potency,[1],20.6 µM (active)
same,Potency,[2],8.2 µM (active)
